Assay results from ChEMBL document CHEMBL2218924, “A broad activity screen in support of a chemogenomic map for kinase signalling research and drug discovery” (Biochem J, 2013).

Experiments:
[1] = molecular target: Calcium/calmodulin-dependent protein kinase type II subunit beta (Homo sapiens) (UniProt Q13554); settings: at 1 µM
[2] = molecular target: Calcium/calmodulin-dependent protein kinase type II subunit beta (Homo sapiens) (UniProt Q13554); settings: at 10 µM
[3] = molecular target: Calcium/calmodulin-dependent protein kinase type II subunit delta (Homo sapiens) (UniProt Q13557); settings: at 1 µM
Chain of Calcium/calmodulin-dependent protein kinase type II subunit delta (Homo sapiens) (Q13557 whole entry): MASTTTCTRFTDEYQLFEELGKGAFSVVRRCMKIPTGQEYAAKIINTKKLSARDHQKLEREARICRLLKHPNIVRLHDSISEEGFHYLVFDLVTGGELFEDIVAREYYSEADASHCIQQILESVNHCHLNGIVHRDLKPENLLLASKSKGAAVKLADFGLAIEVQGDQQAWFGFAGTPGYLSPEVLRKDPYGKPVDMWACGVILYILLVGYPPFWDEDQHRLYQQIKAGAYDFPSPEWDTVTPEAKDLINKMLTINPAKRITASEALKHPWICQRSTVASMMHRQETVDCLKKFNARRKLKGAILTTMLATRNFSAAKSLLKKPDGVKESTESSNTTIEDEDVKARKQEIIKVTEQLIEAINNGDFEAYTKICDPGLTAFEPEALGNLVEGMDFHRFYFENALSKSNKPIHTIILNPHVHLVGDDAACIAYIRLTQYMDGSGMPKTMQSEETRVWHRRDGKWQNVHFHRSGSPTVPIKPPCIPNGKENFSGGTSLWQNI

[4] = molecular target: Calcium/calmodulin-dependent protein kinase type II subunit gamma (Homo sapiens) (UniProt Q13555); settings: at 1 µM
Chain of Calcium/calmodulin-dependent protein kinase type II subunit gamma (Homo sapiens) (Q13555 whole entry): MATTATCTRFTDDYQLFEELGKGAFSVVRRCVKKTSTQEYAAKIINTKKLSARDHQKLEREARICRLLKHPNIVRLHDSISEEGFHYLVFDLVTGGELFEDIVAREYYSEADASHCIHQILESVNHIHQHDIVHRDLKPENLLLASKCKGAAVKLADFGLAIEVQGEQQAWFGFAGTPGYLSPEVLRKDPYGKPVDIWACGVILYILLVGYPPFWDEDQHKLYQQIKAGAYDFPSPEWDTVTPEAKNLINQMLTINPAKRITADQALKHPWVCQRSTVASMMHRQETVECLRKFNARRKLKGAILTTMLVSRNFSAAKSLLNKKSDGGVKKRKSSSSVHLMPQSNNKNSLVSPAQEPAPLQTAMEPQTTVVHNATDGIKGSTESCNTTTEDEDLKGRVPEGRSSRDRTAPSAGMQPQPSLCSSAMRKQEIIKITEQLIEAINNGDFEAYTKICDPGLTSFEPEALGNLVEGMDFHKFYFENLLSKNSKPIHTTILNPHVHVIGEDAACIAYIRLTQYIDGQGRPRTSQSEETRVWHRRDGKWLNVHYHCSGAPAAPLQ

[5] = molecular target: Calcium/calmodulin-dependent protein kinase type II subunit gamma (Homo sapiens) (UniProt Q13555); settings: at 10 µM
[6] = molecular target: Calcium/calmodulin-dependent protein kinase type II subunit delta (Homo sapiens) (UniProt Q13557); settings: at 10 µM
[7] = molecular target: T1, Calcium/calmodulin-dependent protein kinase type IV (Homo sapiens) (UniProt Q16566); settings: at 1 µM
T1 sequence (whole entry): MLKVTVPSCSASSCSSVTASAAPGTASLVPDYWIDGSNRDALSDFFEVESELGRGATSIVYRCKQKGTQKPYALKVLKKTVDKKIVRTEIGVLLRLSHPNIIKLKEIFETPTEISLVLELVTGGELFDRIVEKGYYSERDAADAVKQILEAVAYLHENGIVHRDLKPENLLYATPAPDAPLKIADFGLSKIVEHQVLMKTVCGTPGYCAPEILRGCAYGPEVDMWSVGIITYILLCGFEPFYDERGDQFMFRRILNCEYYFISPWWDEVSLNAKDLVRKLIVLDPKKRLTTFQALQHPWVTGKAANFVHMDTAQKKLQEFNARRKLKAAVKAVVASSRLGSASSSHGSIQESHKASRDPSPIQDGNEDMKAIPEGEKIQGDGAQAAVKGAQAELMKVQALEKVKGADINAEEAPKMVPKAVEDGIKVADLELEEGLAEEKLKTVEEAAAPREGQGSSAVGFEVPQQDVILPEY

[8] = molecular target: T1, Calcium/calmodulin-dependent protein kinase type IV (Homo sapiens); settings: at 10 µM
[9] = molecular target: Calcium/calmodulin-dependent protein kinase type 1 (Homo sapiens) (UniProt Q14012); settings: at 10 µM
Chain of Calcium/calmodulin-dependent protein kinase type 1 (Homo sapiens) (Q14012 whole entry, looked up): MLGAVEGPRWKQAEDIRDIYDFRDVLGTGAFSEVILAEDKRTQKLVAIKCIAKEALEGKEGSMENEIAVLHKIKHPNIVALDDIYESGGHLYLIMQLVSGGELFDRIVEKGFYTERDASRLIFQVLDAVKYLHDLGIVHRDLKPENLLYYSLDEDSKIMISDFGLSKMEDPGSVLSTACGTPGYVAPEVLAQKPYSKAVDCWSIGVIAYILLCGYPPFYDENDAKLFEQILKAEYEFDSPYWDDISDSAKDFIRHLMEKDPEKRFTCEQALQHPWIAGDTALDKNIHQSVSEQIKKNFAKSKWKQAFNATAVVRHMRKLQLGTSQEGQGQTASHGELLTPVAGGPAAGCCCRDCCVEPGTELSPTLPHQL

Chain of Calcium/calmodulin-dependent protein kinase type II subunit beta (Homo sapiens) (Q13554 whole entry): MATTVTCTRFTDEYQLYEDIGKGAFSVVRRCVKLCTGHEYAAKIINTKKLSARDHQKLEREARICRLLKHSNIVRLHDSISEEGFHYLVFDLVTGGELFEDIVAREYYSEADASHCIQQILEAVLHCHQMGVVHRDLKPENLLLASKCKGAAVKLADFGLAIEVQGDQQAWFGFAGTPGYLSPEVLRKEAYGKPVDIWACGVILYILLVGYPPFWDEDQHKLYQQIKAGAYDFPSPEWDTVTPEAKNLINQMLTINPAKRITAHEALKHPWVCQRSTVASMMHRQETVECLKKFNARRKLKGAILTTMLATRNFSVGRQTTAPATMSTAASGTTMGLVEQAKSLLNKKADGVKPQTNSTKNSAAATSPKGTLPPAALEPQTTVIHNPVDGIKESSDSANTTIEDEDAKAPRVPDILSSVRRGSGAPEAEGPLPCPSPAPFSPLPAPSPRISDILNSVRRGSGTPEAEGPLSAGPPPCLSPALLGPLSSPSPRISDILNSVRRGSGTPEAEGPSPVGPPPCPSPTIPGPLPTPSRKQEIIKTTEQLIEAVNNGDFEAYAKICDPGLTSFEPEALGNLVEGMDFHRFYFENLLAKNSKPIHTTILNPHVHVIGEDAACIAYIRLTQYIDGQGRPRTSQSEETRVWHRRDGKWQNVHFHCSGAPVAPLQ

Row | Compound | residual activity [1] [%] | residual activity [2] [%] | residual activity [3] [%] | residual activity [4] [%] | residual activity [5] [%] | residual activity [6] [%] | residual activity [7] [%] | residual activity [8] [%] | residual activity [9] [%]
1 | CN([C@@H](Cc1ccc(OS(=O)(=O)c2cccc3cnccc23)cc1)C(=O)N1CCN(c2ccccc2)CC1)S(=O)(=O)c1cccc2cnccc12 | 100 | 78 | 99 |  |  |  |  |  | 
2 | CCN1/C(=C/C(C)=O)Sc2ccc(OC)cc21 |  | 70 |  |  |  |  |  |  | 
3 | CC(C)[C@H](CO)Nc1nc(Nc2cc(N)cc(Cl)c2)c2ncn(C(C)C)c2n1 | 92 | 58 | 80 | 76 | 20 | 24 | 96 | 33 | 
4 | O=C1Nc2ccccc2/C1=C\c1c(Cl)[nH]c2ccccc12 |  | 25 | 87 |  | 39 | 34 |  |  | 51
5 | CN(C)S(=O)(=O)c1ccc2c(c1)/C(=C/c1cc3c([nH]1)CCCC3)C(=O)N2 | 71 | 59 | 18 | 17 | 12 | 13 | 89 | 98 | 94
6 | Cc1cc(C)c(/C=C2\C(=O)Nc3ccccc32)[nH]1 |  |  | 38 | 32 | -1 | 9 | 104 | 60 | 
7 | O=S(=O)(NCCNC/C=C/c1ccc(Br)cc1)c1cccc2cnccc12 | 76 | 29 |  | 100 | 41 | 35 |  |  | 
8 | Fc1ccc(-c2nc3n(c2-c2ccncc2)CCS3)cc1 | 100 | 95 |  |  |  |  |  |  | 
9 | Nc1nc(Nc2ccc(S(N)(=O)=O)cc2)nn1C(=O)c1c(F)cccc1F |  | 43 | 75 | 73 | 19 | 31 |  | 64 | 60
10 | CCCCc1c(-c2ccc(O)cc2)[nH]c2nccnc12 | 77 | 51 | 62 |  |  | 22 |  |  | 71
